Inconclusive results are not listed. Unmarked numbers belong to inactive results. Calls come from the whole dose curve.
Test: S16 Schwann cell PMP22 intronic element beta-lactamase assay (AID 624044); note: nearly all actives have a fitted effect of over 15% in size
Settings: S16 rat Schwann cells, PMP22 element beta-lactamase FRET, 24 h; series mostly up to 17.1 µM; ratio activity, negative = inhibition: at the top concentration
From the text: Description: Charcot-Marie-Tooth-Association [CMTA] National Center for Advancing Translational Sciences [NCATS] Charcot-Marie-Tooth (CMT) disease was first characterized by Jean-Martin Charcot and Pierre Marie in France and, independently, by Howard Henry Tooth in England in 1886. CMT is one of the most common inherited neurological diseases, affecting approximately 1 in 2,500 Americans. […] The most prevalent type of CMT is known as CMT1A and caused by a duplication of the PMP22 gene which leads to over-expression of this protein. PMP22 is a glycosylated intrinsic membrane protein accounting for 2-5% of the myelin protein content, and its over-expression results in demyelination and subsequently axonal loss. A pair of cellular transcription-based assays was developed in the S16 rat Schwann cell lines (Hai, M., et al., 2002) stably transfected with orthogonal reporters - firefly luciferase (Fluc) and beta-lactamase (beta-Lac) - whose expression is driven by an intronic regulatory element of the PMP22 gene (Jones, E.A., et al., 2011) to recapitulate endogenous expression of PMP22. The current assay employs Blac as a reporter of PMP22 expression. A comprehensive library of approved drugs, the NCGC Pharmaceutical Collection (Huang, R., et al., 2011), was screened in the cross-validating platform of the orthogonal reporter assays to identify drug modulators inhibitory towards PMP22 expression. A set of counter-screens was devised to address non-specific activity of the library. An ATP-dependent CellTiter-Glo assay (developed by Promega Corp) was utilized to control cell viability. In addition, biochemical Fluc enzyme assay was performed to assess direct inhibition of the Fluc enzymatic activity. References Hai, M., Muja, N., DeVries, G.H., Quarles, R.H. and Patel, P.I. Comparative analysis of Schwann cell lines as model systems for myelin gene transcription studies. J Neurosci Res, 2002. 69(4): pp 497-508 Huang, R., Southall, N., Wang, Y., Yasgar A., Shinn P., Jadhav, A. , Nguyen, D.-T. and Austin, C.P., The NCGC pharmaceutical collection: a comprehensive resource of clinically approved drugs enabling repurposing and chemical genomics. Sci Transl Med, 2011. 3(80): p. 80ps16.
S16 Schwann cell PMP22 intronic element beta-lactamase assay The beta-Lac-expressing S16 cells were seeded in black clear-bottom 1536 well plates at between 500-750 cells/6uL in DMEM medium containing 10% FBS, w/o phenol red. After overnight incubation at 37 degree Celsius/5% C02, 23 nL of compounds or DMSO were delivered to each well using a pin tool, followed by 24h-incubation at 37 degree Celsius/5% C02. Then one microl of LiveBLAzer FRET B/G detection mix (Invitrogen) was added to each well. An EnVision plate reader (PerkinElmer) was used to detect the dual beta-Lac output composed of fluorescence at 460nm for beta-Lac expression and FRET at 535nm for cell viability. The % signal at 535 nm was scaled to a full range of DMSO and zero and then normalized using the maximum response observed in the screen as 100% activity. The % signal at 460nm was normalized to the average readings of potassium clavulanate (a positive control) - treated cells relative to DMSO-treated cells (0% Activity). The concentration-effect curves were then classified based on curve quality (r2), response magnitude and degree of measured activity.

SMILES | ratio activity, negative = inhibition
COc1cc2nc(N3CCN(C(=O)[C@@H]4COc5ccccc5O4)CC3)nc(N)c2cc1OC | 0.0634% [at 38.3 µM]
OCC1OC([S-])[C@H](O)C(O)C1O.[Au+] (stereo not given in full) | -3.68% [at 38.3 µM]
CO[C@]1(NC(=O)C2SC(=C(C(N)=O)C(=O)O)S2)C(=O)N2C(C(=O)O)=C(CSc3nnnn3C)CS[C@H]21 (stereo not given in full) | -3.36%
CS(=O)(=O)c1ccc([C@H](O)[C@H](CO)NC(=O)C(Cl)Cl)cc1 | -1.35%
CO[C@@H]1C[C@H](O[C@H]2[C@@H](C)[C@H](O[C@@H]3O[C@@H](C)C[C@@H](N(C)C)[C@@H]3OC(C)=O)[C@H](C)C[C@]3(CO3)C(=O)[C@H](C)[C@H](OC(C)=O)[C@H](C)[C@H](C)OC(=O)[C@@H]2C)O[C@H](C)[C@@H]1OC(C)=O | 3.28%
CC(=O)N[C@@H]1C(O)OC(CO)C(O)C1O (stereo not given in full) | -1.71% [at 38.3 µM]
COC1OC(CO)C(OC2OC(C(=O)O)C(OC3OC(COS(=O)(=O)O)C(OC4OC(C(=O)O)C(OC5OC(CO)C(OC6OC(C(=O)O)C(OC7OC(COS(=O)(=O)O)C(OC8OC(C(=O)O)=C[C@H](O)C8OS(=O)(=O)O)C(O)C7NC(C)=O)[C@@H](O)C6O)C(O)C5NC(C)=O)[C@@H](O)C4O)C(O)C3NC(C)=O)[C@@H](O)C2O)C(O)C1NC(C)=O (stereo not given in full) | 2.01% [at 38.3 µM]
CNC1CC(N)[C@H](O)[C@@H](O[C@@H]2OC(CO)C3OC4(OC(C(N)CO)C(O)C(O)C4O)O[C@@H]3[C@H]2O)C1O (stereo not given in full) | -4.57% [at 38.3 µM]
CCC(C)(C)C(=O)O[C@@H]1C[C@H](C)C=C2C=C[C@H](C)[C@@H](CC[C@H]3C[C@@H](O)CC(=O)O3)[C@H]21 | 9.19%
NC(=O)c1ccc[n+]([C@@H]2O[C@H](COP(=O)([O-])OP(=O)(O)OC[C@H]3O[C@@H](n4cnc5c(N)ncnc54)[C@@H](O)[C@@H]3O)[C@@H](O)[C@@H]2O)c1 | -0.0356%
CCCCC[C@H](O)/C=C\[C@H]1[C@H](C/C=C\CCCC(=O)O)[C@@H](O)C[C@H]1O (tested in a mixture with another compound) | 0.501%
N[C@@H]1C(O)OC(CO)C(O)C1O (stereo not given in full) | -1.78% [at 38.3 µM]
CN(C)CCn1nnnc1SCC1=C(C(=O)O)N2C(=O)[C@@H](NC(=O)Cc3csc(N)n3)[C@@H]2SC1 | 0.118%
Cc1ncc([N+](=O)[O-])n1C[C@H](O)CCl | 0.49%
O=C(O)[C@@H]1[C@@H]2C[C@H]3c4[nH]c5ccccc5c4CCN3C[C@@H]2CC[C@@H]1O | 11.6%
CC(=O)O[C@H]1C[C@@]2(C)[C@H](C[C@@H](O)[C@H]3[C@@]4(C)CC[C@@H](O)[C@@H](C)[C@H]4CC[C@@]32C)C1=C(CCC=C(C)C)C(=O)O | 0.856% [at 38.3 µM]
C[C@H](N[C@@H](C)COc1ccccc1)[C@H](O)c1ccc(O)cc1 | 4.37%
COc1cc(N[C@@H](C)CCCN)c2ncccc2c1 | -0.944%
C[C@@H](CNC1CCCCC1)OC(=O)c1ccccc1 | -17.7%
CC(C)(C)NC(=O)[C@@H]1CC[C@@H]2[C@@H]3CC[C@@H]4NC(=O)C=C[C@@]4(C)[C@H]3CC[C@]21C | 2.24%

SMILES | ratio activity, negative = inhibition
CCC(=O)[C@@]1(C)[C@H](C)C[C@@H]2[C@@H]3CCC4=CC(=O)C=C[C@@]4(C)[C@H]3[C@H](O)C[C@]21C | 2.36%
CC[C@H]1NC(=O)c2cc(S(N)(=O)=O)c(Cl)cc2N1 | -8.6%
COC(=O)N/N=C/C1=C[N+](=O)c2ccccc2[N+]1=O | -2.37% [at 38.3 µM]
Cn1nnnc1SCC1=C(C(=O)O)N2C(=O)[C@@H](NC(=O)[C@@H](O)c3ccccc3)[C@@H]2SC1 | 3.54%
COc1ccccc1OC[C@H](O)CO | 3.24%
CN[C@H]1[C@@H](O)[C@@H](NC)[C@@H]2O[C@@]3(O)C(=O)C[C@@H](C)O[C@H]3O[C@H]2[C@H]1O | 2.89%
COc1c(O[C@H]2O[C@@H](CO)[C@@H](O)[C@@H](O)[C@@H]2O)cc2c(c1OC)-c1ccc(SC)c(=O)cc1[C@H](NC(C)=O)CC2 | -3.68%
CCC(=O)OCC(=O)[C@@]1(OC(=O)CC)[C@H](C)C[C@@H]2[C@@H]3[C@H]([C@@H](O)C[C@@]21C)[C@]1(C)C=CC(=O)C=C1C[C@@H]3Cl | -7.55%
CC1(C)[C@@H](OC(=O)CCC(=O)O)CC[C@@]2(C)[C@H]1CC[C@@]1(C)[C@H]2C(=O)C=C2[C@H]3C[C@](C)(C(=O)O)CC[C@]3(C)CC[C@@]21C | 0.769%
CCOC(=O)Oc1c(OC)cc(C(=O)O[C@H]2C[C@H]3CN4CCc5c([nH]c6cc(OC)ccc56)[C@@H]4C[C@H]3[C@@H](C(=O)OC)[C@@H]2OC)cc1OC | -10.7%
C[C@@H]1Cc2ccccc2N1NC(=O)c1ccc(Cl)c(S(N)=O)c1 (stereo not given in full) | -2.54%
CCN(CCCCOC(=O)c1ccc(OC)c(OC)c1)[C@@H](C)Cc1ccc(OC)cc1 | -0.354%
CN1CCN([C@@H](c2ccccc2)c2ccc(Cl)cc2)CC1 | -5.72%
C1CCN2C[C@@H]3C[C@@H](CN4CCCC[C@H]34)[C@H]2C1 | -6.32%
C[C@H]1CS(=O)(=O)CCN1/N=C\c1ccc([N+](=O)[O-])o1 | 0.824%
COc1cc(N)c(Cl)cc1C(=O)N[C@H]1CCN(CCCOc2ccc(F)cc2)C[C@H]1OC | -10.4%
CCCC(=O)Nc1ccc(OC[C@@H](O)CNC(C)C)c(C(C)=O)c1 | -0.888%
O=C(N/N=C\c1ccc([N+](=O)[O-])o1)c1ccc(O)cc1 | 1.01%
Nc1nc(NC2CC2)c2ncn([C@H]3C=C[C@@H](CO)C3)c2n1 | -12.7% [at 38.3 µM]
C[C@]1(c2ccccc2)OC(C(=O)O)=CC1=O | 5.72% [at 38.3 µM]
